Results reported in ChEMBL document CHEMBL1157539, “Thousands of chemical starting points for antimalarial lead identification” (Nature, 2010).

Columns and labels:
Type in all cases: functional
Plasmodium falciparum [1] = assay: GSK_TCMDC: Inhibition of Plasmodium falciparum 3D7 in whole red blood cells, using parasite LDH activity as an index of growth. Test compounds present at 2uM
Plasmodium falciparum [2] = assay: GSK_TCMDC: Inhibition of Plasmodium falciparum Dd2 in whole red blood cells, using parasite LDH activity as an index of growth. Test compounds present at 2uM
HepG2 = assay: GSK_TCMDC: Percent inhibition of human HepG2 cell line. Test compounds present at 10uM.

Structure (SMILES) | Inhibition (Plasmodium falciparum [1]) [%] | Inhibition (Plasmodium falciparum [2]) [%] | Inhibition (HepG2) [%]
COC(=O)C(Cc1ccccc1)NC(=O)NC1CCN(c2ccnc(Nc3ccc(F)cc3)n2)C1 (stereo not drawn) | 90 | 14 | 0
Nc1nc(N)c2cc(CNc3ccc(Cl)c(Cl)c3)ccc2n1 | 93 | 55 | 62
Cc1cccc2nc(-c3cccc(-c4cccc(NC(=O)c5c[nH]cn5)c4)c3)[nH]c12 | 100 | 91 | 2
CCOc1cc(-c2nnc3[nH]c(=O)n(C)c(=O)c3n2)ccc1OC(C)C | 97 | 86 | 15
Cc1ccc(Nc2nc(C)cc(N3CCN(CCc4ccccc4)CC3)n2)cc1 | 93 | 6 | 6
COc1nc2c(CCN3CC[C@H](NCc4cc(C#N)c5c(c4)CCO5)[C@H](O)C3)ccnc2cc1F | 99 | 71 | 31
Cc1nc2ccccc2c(O)c1-c1ccc(Cl)cc1 | 93 | 91 | 0
N#Cc1ccc(N[C@@H](CC2CCCCC2)C(=O)N[C@@H]2CCCc3ccccc32)c2ccccc12.O=C(O)C(F)(F)F | 99 | 99 | 12
CCCC(=O)Nc1ccc(OCCCN(Cc2ccccc2F)c2ccc(C#N)c(C(F)(F)F)c2)cc1 | 89 | 93 | 7
COc1ccccc1CNc1ccnc(NCCc2cccc(C(F)(F)F)c2)n1 | 93 | 68 | 39
N=C(N)NC(=O)Nc1cc(Cl)c(Br)c(Cl)c1 | 100 | 100 | 6
CN(C)c1ccc(C=C2SC(=N)N(c3nccs3)C2=O)cc1 | 97 | 50 | 38
CNc1cc(-c2ccc3ccnc(N)c3c2)nc(N)n1.O=CO | 100 | 81 | 23
c1ccc(-c2nnc(-c3ccccn3)nc2NC2CCCCC2)cc1 | 97 | 80 | 74
O=C(O)C(F)(F)F.c1cc(CNCCN2CCNCC2)cc(-c2cccc(-c3nc4ccccc4[nH]3)c2)c1 | 89 | 1 | 11
Br.COc1ccc(CCON2C(=N)N=C(N)NC2(C)C)cc1OC | 96 | 93 | 64
O=C(NCCc1cccc(F)c1)c1ccc(N2CCN(c3ccncc3)CC2)cn1.O=C(O)C(F)(F)F | 94 | 7 | 4
COc1ccc(C(=O)COc2cccc(/C=C/C(=O)O)c2)cc1OC | 84 | 28 | 44
CCc1nc(N)nc(N)c1-c1cccc(Cl)c1 | 94 | 1 | 60
Cc1cc(=NN=Cc2ccc(Cl)cc2)c2ccccc2[nH]1 | 100 | 87 | 5
Cc1cccc2nc(-c3cccc(-c4ccc(CNCCCN5CCCC5=O)cc4)c3)[nH]c12.O=C(O)C(F)(F)F | 100 | 38 | 5

Structure (SMILES) | Inhibition (Plasmodium falciparum [1]) [%] | Inhibition (Plasmodium falciparum [2]) [%] | Inhibition (HepG2) [%]
Cl.O=C(C=Cc1ccc(F)cc1)NC1CCC(CCN2CCc3ccc(-c4cnccn4)cc3CC2)CC1 (stereo not drawn) | 99 | 65 | 32
CCCC(C)Nc1nc(C)cc(N[C@@H](CC(C)C)C(=O)NC2CCCC2)n1.O=C(O)C(F)(F)F (stereo partly drawn) | 85 | 22 | 6
Cc1cc(N[C@@H](CC(C)C)C(=O)NCCc2ccccc2)nc(Nc2ccccc2)n1.O=C(O)C(F)(F)F | 100 | 38 | 1
CCNc1cc(C(=O)N[C@@H](Cc2ccccc2)[C@H](O)CN[C@H](C)C(C)(C)C)cc(N2CCCCS2(=O)=O)c1.Cl | 95 | 41 | 4
FC(F)(F)c1cccc2c(NN=Cc3ccccc3)ccnc12 | 100 | 90 | 10
N.Nc1nc2c(ncn2COC2COP(=O)(O)OC2)c(=O)[nH]1 (stereo not drawn) | 81 | 54 | 7
COc1ccc(-c2cccc(CNC3CCN(CC4Cn5c(=O)ccc6ccc(F)c4c65)CC3)c2)cc1.O=C(O)C(F)(F)F (stereo not drawn) | 100 | 74 | 22
CCOC(=O)c1nc(-c2cc(Cl)nc(Cl)c2)[nH]c1NC(=S)NCc1ccc(NS(C)(=O)=O)cc1 | 100 | 98 | 0
Cc1ccc2c(=O)n(C)c(=O)n(C)c2n1 | 98 | 0 | 15
Br.COc1cc(OCCCCCCON2C(=N)N=C(N)NC2(C)C)cc(OC)c1OC | 94 | 93 | 41
COc1cc2cc(Cc3cnc(N)nc3N)ccc2c(OC)c1OC.Cl | 97 | 2 | 1
CCOc1c(Br)cc(C)cc1CNCCCNc1nc2ccccc2[nH]1.Cl | 93 | 5 | 24
Cc1cc(F)ccc1N(c1nc(-c2cc(Cl)ccc2Cl)cs1)C1CCNC1.O=C(O)C(F)(F)F (stereo not drawn) | 99 | 3 | 19
CC(C)(CNCc1ccc(Cl)cc1)c1nc(-c2ccc(Cl)c(O)c2)c(-c2ccncc2)[nH]1.Cl | 100 | 98 | 86
O=C(Nc1cccc(-c2ccc(-c3nc4cc(F)ccc4[nH]3)cc2)c1)Nc1ccc(F)c(F)c1F | 98 | 98 | 53
O=C(Nc1cccc(CN2CCCN(Cc3ncc[nH]3)CC2)c1)c1ccc2ccccc2c1.O=C(O)C(F)(F)F | 100 | 2 | 13
CCCCCCCCCn1c(NCc2cc(Cl)ccc2O)nc2ccccc21 | 97 | 92 | 13
CN1CCN(CCCN(Cc2ccc(-c3cccc(CNCc4ccc5c(c4)OCO5)c3)cc2)C(=O)Nc2ccccc2)CC1.O=C(O)C(F)(F)F | 100 | 87 | 51
Cl.Nc1c2c(nc3ccc(NC(=O)c4ccc([N+](=O)[O-])cc4)cc13)CCCC2 | 100 | 72 | 19
COCCn1c(-c2cccc(Cl)c2)nn(-c2ccc([N+](=O)[O-])cc2Cl)c1=S | 100 | 99 | 2
CN(C)CCNC(=O)[C@H](Cc1ccccc1)NC(=O)c1ccc(O)c(-c2ccc(Cl)c(Cl)c2)c1 | 98 | 0 | 0

Structure (SMILES) | Inhibition (Plasmodium falciparum [1]) [%] | Inhibition (Plasmodium falciparum [2]) [%] | Inhibition (HepG2) [%]
O=C(c1cc(-c2cccs2)n[nH]1)N1CCN(S(=O)(=O)c2ccc(Br)cc2)CC1 | 93 | 95 | 0
CCOc1ccc2nc3cc([N+](=O)[O-])ccc3c(N)c2c1 | 99 | 100 | 67
N#Cc1ccc(N2CCN(Cc3cccc(-c4ccc(-c5nc6cc(C(F)(F)F)ccc6[nH]5)s4)c3)CC2)nc1.O=C(O)C(F)(F)F | 96 | 52 | 31
CCCCCCNC(=O)C1Cc2c([nH]c3cc(Cl)ccc23)C2(CCN(CCC)CC2)N1 (stereo not drawn) | 92 | 18 | 8
O=C(Nc1cccc(-c2cccc(-c3nc4cc(F)ccc4[nH]3)c2)c1)c1ccncc1 | 92 | 24 | 28
Fc1ccc2[nH]c(-c3cccc(-c4cccc(CNCc5ccccc5)c4)c3)nc2c1.O=C(O)C(F)(F)F | 100 | 52 | 24
CCCCN(CCCC)CCC(O)C(=Cc1ccc(Cl)cc1Cl)c1ccc(C(F)(F)F)cc1N (stereo not drawn) | 100 | 99 | 0
O=C(NCc1ccc(Cl)c(Cl)c1)c1cccc(C2CCCN(Cc3ccc4[nH]cnc4c3)C2)c1 (stereo not drawn) | 95 | 30 | 3
O=C(O)C(F)(F)F.OCC1CCN(Cc2ccc(-c3ccc(-c4nc5cc(F)ccc5[nH]4)cc3)cc2)CC1 | 100 | 95 | 17
Cl.N=C(N)Nc1ccc(OCCCCCOc2ccc(NC(=N)N)cc2)cc1 | 99 | 100 | 12
CCN(CC)CCN(Cc1ccc(-c2ccc(C(F)(F)F)cc2)cc1)C(=O)Cn1c(CCc2cc(F)c(F)c(F)c2)nc(=O)c2ccccc21.O=C(O)C(O)C(O)C(=O)O | 100 | 70 | 31
CCOC(=O)CCc1cc(F)c(F)c(OC[C@H](O)CNC(C)(C)C(O)c2ccc3ccccc3c2)c1.Cl (stereo partly drawn) | 99 | 92 | 12
CC(C)(C)OC(=O)c1c(NC(=O)/C=C/c2ccc(O)c(O)c2)sc2c1CCCC2 | 97 | 77 | 4
COc1ccc(CC(=O)Nc2ccc(Nc3nc(C)cc(N4CCCC4)n3)cc2)cc1 | 100 | 65 | 56
O=C(NC1CC1)c1cnc(N2CCC(Cc3ccccc3)CC2)c(Cl)c1.O=C(O)C(F)(F)F | 96 | 96 | 10
Cl.OC(c1ccccc1)C1CN(CCC2CC3CCC2C3)CCC1(O)c1ccccc1 (stereo not drawn) | 97 | 99 | 0
COc1ccc(-c2ccc(NC(=O)c3ccc(Cl)cc3)cc2)cc1CN1CCCN(C)CC1.O=C(O)C(F)(F)F | 93 | 61 | 27
COc1ccc2nccc(N3CCC(SCCNCc4ccc5c(n4)NC(=O)CS5)C3)c2n1.Cl (stereo not drawn) | 95 | 100 | 34
Cc1ccnc(NC(c2cccc(Cl)c2Cl)c2ccc3cccnc3c2O)c1 (stereo not drawn) | 86 | 38 | 46
